Test results reported in PubChem BioAssay (EPA / NIEHS).
Results filed as inconclusive are left out. The source made the active and inactive calls. The calls were made as follows: active = hit-call score of the fitted dose curve at least 0.9, where 1 is the maximum; inconclusive = response in the unintended direction; inactive = score below 0.9.

biological target: human Protein Tyrosine Phosphatase Non-receptor Type 6 (PTPN6), PTPN6 (gene 5777) (UniProt P29350); test: NVS_ENZ_hPTPN6: NovaScreen (NVS) Enzymatic Assay for human Protein Tyrosine Phosphatase Non-receptor Type 6 (PTPN6) (AID 2283210)
Sequence (P29350 whole entry, looked up): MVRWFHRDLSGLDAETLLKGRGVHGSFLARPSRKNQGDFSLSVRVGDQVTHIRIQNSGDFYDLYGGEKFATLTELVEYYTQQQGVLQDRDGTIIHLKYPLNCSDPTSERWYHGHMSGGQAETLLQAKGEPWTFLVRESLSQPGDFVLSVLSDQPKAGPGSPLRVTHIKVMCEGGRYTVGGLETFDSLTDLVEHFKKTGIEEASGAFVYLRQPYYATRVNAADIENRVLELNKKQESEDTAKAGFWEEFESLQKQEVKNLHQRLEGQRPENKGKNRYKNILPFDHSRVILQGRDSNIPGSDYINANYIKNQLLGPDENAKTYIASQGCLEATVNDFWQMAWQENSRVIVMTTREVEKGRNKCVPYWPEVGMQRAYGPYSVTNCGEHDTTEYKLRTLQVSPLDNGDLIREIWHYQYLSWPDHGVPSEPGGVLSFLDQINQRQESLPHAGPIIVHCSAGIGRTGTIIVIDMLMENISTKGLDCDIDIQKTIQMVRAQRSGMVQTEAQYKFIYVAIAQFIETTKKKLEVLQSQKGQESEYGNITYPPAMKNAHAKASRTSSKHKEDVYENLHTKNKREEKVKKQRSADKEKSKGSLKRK
Outline: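 Cell-free assay with recombinant PTPN6 expressed in SF9 cells, fluorescent substrate, product separated from substrate by electrophoretic mobility shift; read 1.33 hours after dosing. Primary screen in duplicate at 25 uM, actives retested in concentration series; DMSO baseline.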

Structure (SMILES) | outcome | AC50
OC[C@H]1O[C@@H]2O[C@H]3[C@H](O)[C@@H](O)[C@@H](O[C@H]4[C@H](O)[C@@H](O)[C@@H](O[C@H]5[C@H](O)[C@@H](O)[C@@H](O[C@H]6[C@H](O)[C@@H](O)[C@@H](O[C@H]7[C@H](O)[C@@H](O)[C@@H](O[C@H]1[C@H](O)[C@H]2O)O[C@@H]7CO)O[C@@H]6CO)O[C@@H]5CO)O[C@@H]4CO)O[C@@H]3CO | inactive | –
OCCOCCOCCO | inactive | –
c1ccc2ncccc2c1 | inactive | –
O=C(O)c1cccc(C(=O)O)c1 | inactive | –
NC(=O)N1c2ccccc2C=Cc2ccccc21 | inactive | –
NNC(=O)c1ccncc1 | inactive | –
NC(=O)NN=Cc1ccc([N+](=O)[O-])o1 | – | 10.9 µM (active)
O=C(O)[C@H](O)[C@@H](O)C(=O)O | inactive | –
CC1(C)C(=O)N(Cl)C(=O)N1Cl | inactive | –
COS(C)(=O)=O | inactive | –
CNC(C)=O | inactive | –
C[C@]12C=CC(=O)C=C1CC[C@H]1[C@@H]3C[C@@H](O)[C@](O)(C(=O)CO)[C@@]3(C)C[C@H](O)[C@@]12F | inactive | –
C=CN1CCCC1=O | inactive | –
O=S1(=O)CCCO1 | inactive | –

biological target: human Protein Tyrosine Phosphatase Receptor Type B (PTPRB), PTPRB (gene 5787) (UniProt P23467); test: NVS_ENZ_hPTPRB: NovaScreen (NVS) Enzymatic Assay for human Protein Tyrosine Phosphatase Receptor Type B (PTPRB) (AID 2283211)
Outline: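 Recombinant human PTPRB with a fluorescent substrate, product separated by electrophoretic mobility shift; read 1 h after dosing. Primary screen in duplicate at 25 uM; actives then retested in concentration series; loss of signal versus DMSO.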

Structure (SMILES) | outcome | AC50
CCCCCCCC/C=C\CCCCCCCC(=O)OC[C@@H](O)[C@H]1OC[C@H](O)[C@H]1O | inactive | –
CCCC(CCC)C(=O)O | inactive | –
Cc1ncc([C@@H](CCCCCCc2ccc3c(n2)NCCC3)CC(=O)O)cn1 | – | 18.6 µM (active)

biological target: human Protein Tyrosine Phosphatase Receptor Type F (PTPRF), PTPRF (gene 5792) (UniProt P10586); test: NVS_ENZ_hPTPRF: NovaScreen (NVS) Enzymatic Assay for human Protein Tyrosine Phosphatase Receptor Type F (PTPRF) (AID 2283213)
Sequence (P10586 whole entry, looked up): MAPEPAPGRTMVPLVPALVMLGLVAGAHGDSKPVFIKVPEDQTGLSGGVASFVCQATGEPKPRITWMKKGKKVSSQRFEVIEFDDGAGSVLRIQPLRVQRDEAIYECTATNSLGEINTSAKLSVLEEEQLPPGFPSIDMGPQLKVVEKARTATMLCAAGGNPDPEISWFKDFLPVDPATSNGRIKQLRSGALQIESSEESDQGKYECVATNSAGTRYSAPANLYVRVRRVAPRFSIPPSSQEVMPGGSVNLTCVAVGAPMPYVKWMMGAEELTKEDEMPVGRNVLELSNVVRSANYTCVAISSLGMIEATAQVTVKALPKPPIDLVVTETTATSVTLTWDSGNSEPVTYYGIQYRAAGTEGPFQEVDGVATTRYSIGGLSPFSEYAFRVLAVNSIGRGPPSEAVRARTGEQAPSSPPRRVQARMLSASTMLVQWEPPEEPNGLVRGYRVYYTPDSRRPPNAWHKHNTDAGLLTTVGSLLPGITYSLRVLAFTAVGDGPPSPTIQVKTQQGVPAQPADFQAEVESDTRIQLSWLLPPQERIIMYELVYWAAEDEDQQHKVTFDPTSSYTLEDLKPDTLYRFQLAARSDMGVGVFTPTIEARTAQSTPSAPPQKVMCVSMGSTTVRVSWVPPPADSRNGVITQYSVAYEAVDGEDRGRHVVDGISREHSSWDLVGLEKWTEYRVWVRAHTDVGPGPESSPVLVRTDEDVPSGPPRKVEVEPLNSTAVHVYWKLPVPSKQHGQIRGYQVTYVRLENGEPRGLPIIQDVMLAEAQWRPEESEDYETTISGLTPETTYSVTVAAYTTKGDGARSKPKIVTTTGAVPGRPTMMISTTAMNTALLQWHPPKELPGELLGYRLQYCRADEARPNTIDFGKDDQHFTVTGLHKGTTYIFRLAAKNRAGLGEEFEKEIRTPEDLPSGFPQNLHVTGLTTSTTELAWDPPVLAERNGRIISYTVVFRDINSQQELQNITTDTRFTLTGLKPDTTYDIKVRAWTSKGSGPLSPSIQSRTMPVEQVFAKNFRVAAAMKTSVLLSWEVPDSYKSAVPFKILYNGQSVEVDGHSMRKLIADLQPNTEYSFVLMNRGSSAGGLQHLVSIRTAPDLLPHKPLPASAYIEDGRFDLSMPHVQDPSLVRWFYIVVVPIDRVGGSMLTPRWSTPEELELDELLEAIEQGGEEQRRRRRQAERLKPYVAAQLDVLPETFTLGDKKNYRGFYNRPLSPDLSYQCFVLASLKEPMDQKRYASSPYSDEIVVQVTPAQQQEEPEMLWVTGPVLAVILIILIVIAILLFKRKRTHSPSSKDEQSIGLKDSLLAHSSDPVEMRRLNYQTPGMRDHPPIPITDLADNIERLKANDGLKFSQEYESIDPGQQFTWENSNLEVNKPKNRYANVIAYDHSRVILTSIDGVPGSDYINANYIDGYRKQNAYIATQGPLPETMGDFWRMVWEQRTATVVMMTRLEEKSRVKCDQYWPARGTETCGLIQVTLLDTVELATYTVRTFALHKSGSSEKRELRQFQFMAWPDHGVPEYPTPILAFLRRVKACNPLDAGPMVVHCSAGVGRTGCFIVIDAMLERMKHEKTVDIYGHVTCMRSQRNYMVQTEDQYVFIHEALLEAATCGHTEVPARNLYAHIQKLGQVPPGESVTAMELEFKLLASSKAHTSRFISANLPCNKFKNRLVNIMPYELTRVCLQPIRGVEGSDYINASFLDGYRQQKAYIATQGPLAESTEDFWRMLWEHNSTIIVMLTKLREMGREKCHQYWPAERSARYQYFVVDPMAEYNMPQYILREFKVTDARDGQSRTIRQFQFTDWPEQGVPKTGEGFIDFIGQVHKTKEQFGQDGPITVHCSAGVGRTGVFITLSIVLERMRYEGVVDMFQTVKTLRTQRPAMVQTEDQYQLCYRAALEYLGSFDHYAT
Outline: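 Cell-free fluorescence enzyme assay with recombinant protein and substrate; product separated by electrophoretic mobility shift. Read 1 h after dosing, single 25 uM duplicate screen, then concentration-response up to 50 uM; loss of signal vs DMSO.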

Structure (SMILES) | outcome
CCCCCCCC/C=C\CCCCCCCC(=O)OC[C@@H](O)[C@H]1OC[C@H](O)[C@H]1O | inactive
O=C(O)c1ccc2c(c1)nc(C(=O)NC1CCN(C3CC3)CC1)n2Cc1cc(-c2ccc(Cl)s2)on1 | inactive
Cc1ncc([C@@H](CCCCCCc2ccc3c(n2)NCCC3)CC(=O)O)cn1 | inactive

biological target: human Rho Associated Coiled-coil Containing Protein Kinase 1 (ROCK1), ROCK1 (gene 6093) (UniProt Q13464); test: NVS_ENZ_hROCK1: NovaScreen (NVS) Enzymatic Assay for human Rho Associated Coiled-coil Containing Protein Kinase 1 (ROCK1) (AID 2283214)
Sequence (Q13464 whole entry, looked up): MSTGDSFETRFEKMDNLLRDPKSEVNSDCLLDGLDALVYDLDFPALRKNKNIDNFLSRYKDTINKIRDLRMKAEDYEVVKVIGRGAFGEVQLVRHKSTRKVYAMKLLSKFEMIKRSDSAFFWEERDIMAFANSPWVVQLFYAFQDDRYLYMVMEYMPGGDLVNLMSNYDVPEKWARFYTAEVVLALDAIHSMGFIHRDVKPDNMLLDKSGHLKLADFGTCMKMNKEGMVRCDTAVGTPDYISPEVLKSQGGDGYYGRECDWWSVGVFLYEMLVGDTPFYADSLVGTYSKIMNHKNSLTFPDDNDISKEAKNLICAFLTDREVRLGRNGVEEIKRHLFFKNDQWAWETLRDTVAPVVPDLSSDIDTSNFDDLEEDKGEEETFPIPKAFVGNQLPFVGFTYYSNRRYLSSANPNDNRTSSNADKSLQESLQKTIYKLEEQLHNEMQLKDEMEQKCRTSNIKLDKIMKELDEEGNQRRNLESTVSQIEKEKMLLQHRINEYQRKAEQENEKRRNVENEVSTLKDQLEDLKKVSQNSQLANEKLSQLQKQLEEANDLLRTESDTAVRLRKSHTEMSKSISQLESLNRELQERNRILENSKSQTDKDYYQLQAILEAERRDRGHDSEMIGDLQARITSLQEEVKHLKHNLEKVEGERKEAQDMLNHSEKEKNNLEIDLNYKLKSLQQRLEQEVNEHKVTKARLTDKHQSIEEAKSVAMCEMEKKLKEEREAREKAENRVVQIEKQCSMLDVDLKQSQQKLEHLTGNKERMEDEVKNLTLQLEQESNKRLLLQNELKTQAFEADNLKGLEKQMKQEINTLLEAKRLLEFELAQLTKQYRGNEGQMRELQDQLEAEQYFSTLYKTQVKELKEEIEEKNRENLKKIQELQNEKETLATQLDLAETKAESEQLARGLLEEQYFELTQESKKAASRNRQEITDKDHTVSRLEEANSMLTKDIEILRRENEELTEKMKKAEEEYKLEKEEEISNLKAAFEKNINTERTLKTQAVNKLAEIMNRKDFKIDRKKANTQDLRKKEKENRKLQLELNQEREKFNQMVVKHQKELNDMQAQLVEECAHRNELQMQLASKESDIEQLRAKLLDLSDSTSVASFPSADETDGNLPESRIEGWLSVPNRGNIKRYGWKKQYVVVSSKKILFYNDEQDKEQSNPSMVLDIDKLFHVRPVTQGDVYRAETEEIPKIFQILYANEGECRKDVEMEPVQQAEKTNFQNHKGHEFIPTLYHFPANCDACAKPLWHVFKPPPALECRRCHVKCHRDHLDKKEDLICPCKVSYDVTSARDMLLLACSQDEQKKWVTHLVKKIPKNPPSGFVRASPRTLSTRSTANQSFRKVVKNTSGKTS
Outline: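 Cell-free recombinant human ROCK1 activity assay; fluorescent substrate and product separated by electrophoretic mobility shift, read 1 h after dosing. Screened in duplicate at 25 uM; loss of signal versus DMSO baseline scored as inhibition.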

Structure (SMILES) | outcome
CCN(CC)C(=S)SSC(=S)N(CC)CC | inactive
O=c1[nH]cnc2c1ncn2[C@H]1CC[C@@H](CO)O1 | inactive
CCCc1ccccc1 | inactive
CC(=O)c1ccccc1 | inactive
CCCC(CCC)C(=O)O | inactive

biological target: human Protein Tyrosine Phosphatase Receptor Type M (PTPRM), PTPRM (gene 5797) (UniProt P28827); test: NVS_ENZ_hPTPRM: NovaScreen (NVS) Enzymatic Assay for human Protein Tyrosine Phosphatase Receptor Type M (PTPRM) (AID 2283215)
Outline: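 Cell-free recombinant PTPRM with fluorogenic substrate; product separated from substrate by electrophoretic mobility shift and read by fluorescence, 1.33 h after dosing. Primary screen single concentration (25 uM) in duplicate; actives retested in concentration series; loss of signal versus DMSO.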

Structure (SMILES) | outcome
c1ccc2ncccc2c1 | inactive
NC(=O)N1c2ccccc2C=Cc2ccccc21 | inactive
Cc1nc(-c2ccccn2)ncc1C(=O)Nn1cc(C)c2cc(F)ccc21 | inactive
O=c1[nH]cnc2c1ncn2[C@H]1CC[C@@H](CO)O1 | inactive
CCOc1ccc2[nH]cc(C(=O)NCc3ccccc3)c(=O)c2n1 | inactive
O=C(O)c1ccc2c(c1)nc(C(=O)NC1CCN(C3CC3)CC1)n2Cc1cc(-c2ccc(Cl)s2)on1 | inactive
Cc1ncc([C@@H](CCCCCCc2ccc3c(n2)NCCC3)CC(=O)O)cn1 | inactive
